Laboratory results: ChEMBL document CHEMBL1961873, “Compounds: GSK PKIS; Assays: Nanosyn kinase panel” (2012)

What was measured:
[1] = target: T1, 3-phosphoinositide-dependent protein kinase 1 (Homo sapiens) (UniProt O15530); details: at 0.1 µM;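 also: values are mean inhibition of PDK1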
T1 sequence (whole entry): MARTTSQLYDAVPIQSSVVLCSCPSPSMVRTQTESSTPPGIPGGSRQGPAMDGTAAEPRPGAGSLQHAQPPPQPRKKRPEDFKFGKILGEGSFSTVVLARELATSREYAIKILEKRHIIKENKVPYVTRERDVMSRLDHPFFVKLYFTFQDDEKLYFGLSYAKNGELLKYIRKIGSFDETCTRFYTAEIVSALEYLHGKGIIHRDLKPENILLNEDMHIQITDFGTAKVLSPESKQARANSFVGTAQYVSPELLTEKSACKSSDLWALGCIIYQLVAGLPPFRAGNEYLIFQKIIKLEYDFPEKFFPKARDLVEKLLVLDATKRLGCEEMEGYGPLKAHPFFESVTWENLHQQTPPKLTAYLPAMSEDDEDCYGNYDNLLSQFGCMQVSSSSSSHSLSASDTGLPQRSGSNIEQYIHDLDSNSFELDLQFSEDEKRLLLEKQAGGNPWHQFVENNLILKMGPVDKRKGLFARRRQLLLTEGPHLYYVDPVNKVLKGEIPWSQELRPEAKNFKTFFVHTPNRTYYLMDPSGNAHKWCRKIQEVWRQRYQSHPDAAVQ

[2] = target: cAMP-dependent protein kinase catalytic subunit alpha (Homo sapiens) (UniProt P17612); details: at 0.1 µM
[3] = target: cAMP-dependent protein kinase catalytic subunit alpha (Homo sapiens) (UniProt P17612); details: at 1 µM
[4] = target: Protein kinase C alpha type (Homo sapiens) (UniProt P17252); details: at 0.1 µM
[5] = target: Protein kinase C alpha type (Homo sapiens) (UniProt P17252); details: at 1 µM
[6] = target: Protein kinase C beta type (Homo sapiens) (UniProt P05771); details: at 0.1 µM
[7] = target: Protein kinase C beta type (Homo sapiens) (UniProt P05771); details: at 1 µM
[8] = target: Protein kinase C eta type (Homo sapiens) (UniProt P24723); details: at 0.1 µM
[9] = target: Protein kinase C eta type (Homo sapiens) (UniProt P24723); details: at 1 µM
[10] = target: Protein kinase C gamma type (Homo sapiens) (UniProt P05129); details: at 0.1 µM
[11] = target: Protein kinase C gamma type (Homo sapiens) (UniProt P05129); details: at 1 µM
[12] = target: T2, Protein kinase C iota type (Homo sapiens) (UniProt P41743); details: at 0.1 µM
T2 sequence (whole entry): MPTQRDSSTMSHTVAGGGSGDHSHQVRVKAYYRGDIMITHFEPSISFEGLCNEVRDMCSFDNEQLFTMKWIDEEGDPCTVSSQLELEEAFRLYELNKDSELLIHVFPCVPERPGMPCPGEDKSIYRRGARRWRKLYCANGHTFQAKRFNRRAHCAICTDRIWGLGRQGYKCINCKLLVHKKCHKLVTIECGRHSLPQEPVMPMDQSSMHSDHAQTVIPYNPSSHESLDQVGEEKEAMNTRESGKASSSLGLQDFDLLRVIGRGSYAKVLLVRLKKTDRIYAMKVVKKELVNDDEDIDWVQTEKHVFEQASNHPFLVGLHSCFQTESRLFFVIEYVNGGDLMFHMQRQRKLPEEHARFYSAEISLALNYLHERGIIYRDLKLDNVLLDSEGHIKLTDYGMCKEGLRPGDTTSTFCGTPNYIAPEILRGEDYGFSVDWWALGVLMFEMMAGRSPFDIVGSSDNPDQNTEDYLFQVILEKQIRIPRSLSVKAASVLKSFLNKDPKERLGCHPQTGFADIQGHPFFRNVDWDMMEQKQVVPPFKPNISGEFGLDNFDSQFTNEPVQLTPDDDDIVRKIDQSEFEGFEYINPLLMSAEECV

[13] = target: T2, Protein kinase C iota type (Homo sapiens); details: at 1 µM
[14] = target: Protein kinase C theta type (Homo sapiens) (UniProt Q04759); details: at 0.1 µM
[15] = target: Protein kinase C theta type (Homo sapiens) (UniProt Q04759); details: at 1 µM
[16] = target: Protein kinase C beta type (Homo sapiens) (UniProt P05771); details: at 0.1 µM; remark: listed apart in the source
[17] = target: Protein kinase C beta type (Homo sapiens) (UniProt P05771); details: at 1 µM; remark: listed apart in the source
[18] = target: T3, Serine/threonine-protein kinase D1 (Homo sapiens) (UniProt Q15139); details: at 0.1 µM
T3 sequence (whole entry): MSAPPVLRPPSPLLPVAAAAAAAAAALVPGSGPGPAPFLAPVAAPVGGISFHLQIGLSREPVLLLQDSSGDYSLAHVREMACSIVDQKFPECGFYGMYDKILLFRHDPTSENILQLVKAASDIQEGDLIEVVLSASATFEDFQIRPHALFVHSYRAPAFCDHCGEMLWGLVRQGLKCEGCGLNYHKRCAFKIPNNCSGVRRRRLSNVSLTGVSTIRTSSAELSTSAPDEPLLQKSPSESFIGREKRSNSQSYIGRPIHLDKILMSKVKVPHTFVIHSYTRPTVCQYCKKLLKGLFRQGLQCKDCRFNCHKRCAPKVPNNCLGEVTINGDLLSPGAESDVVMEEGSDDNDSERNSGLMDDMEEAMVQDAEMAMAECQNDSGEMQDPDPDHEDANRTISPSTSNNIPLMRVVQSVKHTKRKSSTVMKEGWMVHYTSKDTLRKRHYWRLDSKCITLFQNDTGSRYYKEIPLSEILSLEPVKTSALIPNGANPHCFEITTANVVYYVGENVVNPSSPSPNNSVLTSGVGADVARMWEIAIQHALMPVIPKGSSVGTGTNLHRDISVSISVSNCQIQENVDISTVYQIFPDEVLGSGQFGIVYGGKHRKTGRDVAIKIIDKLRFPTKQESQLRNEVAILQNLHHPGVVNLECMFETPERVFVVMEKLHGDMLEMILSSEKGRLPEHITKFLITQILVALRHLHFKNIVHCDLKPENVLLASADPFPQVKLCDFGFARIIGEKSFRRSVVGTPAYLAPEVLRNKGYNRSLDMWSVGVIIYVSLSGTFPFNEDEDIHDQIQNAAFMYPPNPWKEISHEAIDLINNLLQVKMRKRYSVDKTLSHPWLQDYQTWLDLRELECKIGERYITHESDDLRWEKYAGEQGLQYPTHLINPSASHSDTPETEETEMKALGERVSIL

[19] = target: T3, Serine/threonine-protein kinase D1 (Homo sapiens); details: at 1 µM
[20] = target: T4, Serine/threonine-protein kinase D2 (Homo sapiens) (UniProt Q9BZL6); details: at 0.1 µM;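 also: reported percent inhibition values are means, part of the GSK PKIS kinase panel screen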
T4 sequence (whole entry): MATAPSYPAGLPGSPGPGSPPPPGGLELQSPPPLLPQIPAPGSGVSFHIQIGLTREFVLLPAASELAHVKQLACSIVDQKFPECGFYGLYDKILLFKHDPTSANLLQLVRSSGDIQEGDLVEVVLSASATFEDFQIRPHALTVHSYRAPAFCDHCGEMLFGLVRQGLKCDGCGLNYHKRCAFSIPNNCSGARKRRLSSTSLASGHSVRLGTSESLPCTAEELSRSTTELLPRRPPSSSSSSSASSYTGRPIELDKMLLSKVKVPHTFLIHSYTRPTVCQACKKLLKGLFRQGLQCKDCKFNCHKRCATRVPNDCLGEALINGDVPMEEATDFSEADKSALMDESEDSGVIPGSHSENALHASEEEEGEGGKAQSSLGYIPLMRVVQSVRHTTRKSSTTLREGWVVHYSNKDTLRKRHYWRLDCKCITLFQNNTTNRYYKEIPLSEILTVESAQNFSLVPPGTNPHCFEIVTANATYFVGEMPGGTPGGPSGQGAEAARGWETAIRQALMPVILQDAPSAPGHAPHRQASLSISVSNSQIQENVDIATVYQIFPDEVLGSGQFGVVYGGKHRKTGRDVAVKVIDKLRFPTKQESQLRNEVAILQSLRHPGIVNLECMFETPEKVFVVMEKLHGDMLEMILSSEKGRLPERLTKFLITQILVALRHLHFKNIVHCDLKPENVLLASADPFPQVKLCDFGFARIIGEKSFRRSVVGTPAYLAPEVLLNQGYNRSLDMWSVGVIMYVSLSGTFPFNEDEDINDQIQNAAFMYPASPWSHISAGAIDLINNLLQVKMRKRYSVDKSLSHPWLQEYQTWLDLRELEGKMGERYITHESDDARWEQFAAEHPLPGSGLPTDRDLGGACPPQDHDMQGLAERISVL

Sequence of Protein kinase C theta type (Homo sapiens) (Q04759 whole entry, looked up): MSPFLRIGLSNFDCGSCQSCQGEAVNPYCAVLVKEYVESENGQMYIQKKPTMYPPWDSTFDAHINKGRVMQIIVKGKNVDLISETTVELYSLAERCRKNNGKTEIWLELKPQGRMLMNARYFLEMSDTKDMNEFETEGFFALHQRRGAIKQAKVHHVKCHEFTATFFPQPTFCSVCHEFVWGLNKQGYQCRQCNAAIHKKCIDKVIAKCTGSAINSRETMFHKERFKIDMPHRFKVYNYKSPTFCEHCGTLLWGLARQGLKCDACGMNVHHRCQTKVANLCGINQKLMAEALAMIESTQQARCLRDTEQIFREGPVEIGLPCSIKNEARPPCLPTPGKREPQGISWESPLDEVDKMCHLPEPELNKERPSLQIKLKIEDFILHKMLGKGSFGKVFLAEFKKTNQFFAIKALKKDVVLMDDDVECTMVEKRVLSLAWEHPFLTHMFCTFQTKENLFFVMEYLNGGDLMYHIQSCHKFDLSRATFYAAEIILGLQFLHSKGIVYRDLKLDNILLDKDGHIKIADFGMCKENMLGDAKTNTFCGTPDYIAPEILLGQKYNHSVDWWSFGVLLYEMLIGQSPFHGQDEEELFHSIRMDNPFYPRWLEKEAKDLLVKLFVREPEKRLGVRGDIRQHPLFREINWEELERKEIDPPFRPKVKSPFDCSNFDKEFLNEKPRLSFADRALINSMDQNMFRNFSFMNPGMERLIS
Sequence of Protein kinase C eta type (Homo sapiens) (P24723 whole entry): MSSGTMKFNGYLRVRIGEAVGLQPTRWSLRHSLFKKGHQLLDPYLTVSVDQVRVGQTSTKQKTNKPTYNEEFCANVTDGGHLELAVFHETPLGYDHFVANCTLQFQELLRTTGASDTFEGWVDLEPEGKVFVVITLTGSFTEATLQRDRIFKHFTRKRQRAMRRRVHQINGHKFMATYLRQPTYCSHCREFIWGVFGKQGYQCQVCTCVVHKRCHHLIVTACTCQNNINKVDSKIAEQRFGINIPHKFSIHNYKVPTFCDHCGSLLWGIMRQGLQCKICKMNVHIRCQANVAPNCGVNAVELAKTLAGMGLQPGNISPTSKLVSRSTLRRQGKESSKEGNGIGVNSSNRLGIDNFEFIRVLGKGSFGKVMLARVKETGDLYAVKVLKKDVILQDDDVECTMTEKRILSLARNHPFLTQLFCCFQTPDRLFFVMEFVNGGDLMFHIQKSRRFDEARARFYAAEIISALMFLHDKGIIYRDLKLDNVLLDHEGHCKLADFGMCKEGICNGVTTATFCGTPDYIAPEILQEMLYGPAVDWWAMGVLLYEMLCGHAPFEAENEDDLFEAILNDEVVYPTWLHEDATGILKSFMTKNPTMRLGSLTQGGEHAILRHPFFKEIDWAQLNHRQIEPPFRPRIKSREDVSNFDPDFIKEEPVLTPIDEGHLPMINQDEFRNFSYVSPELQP
Sequence of Protein kinase C beta type (Homo sapiens) (P05771 2-671 limits assumed): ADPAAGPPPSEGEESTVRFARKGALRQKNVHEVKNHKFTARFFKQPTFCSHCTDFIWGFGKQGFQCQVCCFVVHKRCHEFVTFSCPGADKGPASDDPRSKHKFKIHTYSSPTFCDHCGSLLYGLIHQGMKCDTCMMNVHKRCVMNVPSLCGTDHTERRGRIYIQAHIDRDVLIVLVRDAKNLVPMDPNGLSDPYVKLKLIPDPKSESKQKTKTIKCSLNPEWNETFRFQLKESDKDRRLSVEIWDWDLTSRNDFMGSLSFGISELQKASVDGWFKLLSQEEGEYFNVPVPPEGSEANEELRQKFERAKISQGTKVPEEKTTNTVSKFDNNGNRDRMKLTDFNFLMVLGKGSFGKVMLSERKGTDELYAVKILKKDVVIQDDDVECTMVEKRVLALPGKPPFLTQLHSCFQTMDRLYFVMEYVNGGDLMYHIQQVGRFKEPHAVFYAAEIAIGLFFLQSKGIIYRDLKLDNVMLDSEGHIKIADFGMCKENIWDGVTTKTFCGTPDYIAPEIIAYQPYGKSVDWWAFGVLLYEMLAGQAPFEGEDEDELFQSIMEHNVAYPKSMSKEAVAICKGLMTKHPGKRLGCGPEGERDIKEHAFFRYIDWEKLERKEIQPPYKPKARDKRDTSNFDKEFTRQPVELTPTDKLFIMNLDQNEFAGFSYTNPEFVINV

Row | Compound | inhibition [1] | inhibition [2] | inhibition [3] | inhibition [4] | inhibition [5] | inhibition [6] | inhibition [7] | inhibition [8] | inhibition [9] | inhibition [10] | inhibition [11] | inhibition [12] | inhibition [13] | inhibition [14] | inhibition [15] | inhibition [16] | inhibition [17] | inhibition [18] | inhibition [19] | inhibition [20]
1 | O=C1NC(=O)C(c2cccc(Cl)c2)=C1Nc1ccc(Cl)c(C(=O)O)c1 | 1.28% | 2.1% | 1.05% | 0.36% | 0.21% | 0.61% | 1.11% | 3.84% | 8.96% | 4.02% | 4.28% | 0.11% | 0.87% | 1.72% | 3.51% | 1% | 1.2% | 2.5% | 3.42% | 3.1%
2 | C[C@@H](Oc1cc(-n2cnc3ccc(OCC4CCN(C)CC4)cc32)sc1C(N)=O)c1ccccc1Cl | 2.77% | 3.4% | -1.07% | 1.11% | 5.2% | 1.4% | 3.67% | 5.52% | 5.34% | 3.17% | 6.3% | 1.84% | 2.7% | 4.47% | 15.3% | 3.47% | 11.6% | 6.16% | 12% | 7.73%
3 | C[C@@H](Oc1cc(-n2cnc3ccc(OC4CCN(C)CC4)cc32)sc1C(N)=O)c1ccccc1Cl | 0.63% | -1.89% | -4.19% | -3.4% | 0.64% | 0.95% | 3.55% | 2.46% | 4.62% | 0.71% | 4.97% | 1.12% | 2.89% | 3.08% | 9.67% | 1.56% | 8.48% | 0.52% | 3.79% | 0.7%
4 | COc1cc(N2CCN(C(C)C)CC2)ccc1Nc1nc(Nc2ccc(F)cc2C(=O)NC[C@@H](O)CO)c2cc[nH]c2n1 | -0.19% | -1.57% | 0.73% | -2.86% | -2.46% | 1.6% | 4.35% | 4.05% | 7.17% | -2.06% | 7.34% | 2.87% | 0.36% | 3.85% | 6.2% | 1.04% | 2.5% | 1.65% | 13.4% | 3.16%
5 | O=C1Nc2ccc(I)cc2C1=Cc1cc(Br)c(O)c(Br)c1 | 1.34% | 2.28% | 2.5% | 0.27% | 0.59% | 0.25% | 1.41% | 5.57% | 2.17% | 2.32% | 2.63% | 0.72% | 1.75% | 1.74% | 2.5% | 0.99% | 1.87% | 3.52% | 4.76% | 2.97%
6 | O=C(Nc1n[nH]c2cc(-c3cc(F)ccc3F)ccc12)C1CC1 | 2.95% | 2.32% | 0.93% | 0.67% | 1.99% | 0.43% | 2.04% | 2.87% | 3.93% | 2.77% | 1.94% | -0.39% | 2.69% | 1.32% | 1.51% | 1.71% | 4.18% | 2.95% | 3.73% | 3.73%
7 | O=C(NCC1CC1)c1ccc(-c2cccc(C(=O)NC3CC3)c2)cc1 | 0.6% | 0.93% | 0.36% | 1.02% | 0.96% | -0.06% | -2% | 3.93% | -1.4% | 4.6% | -1.2% | 2.21% | 3.55% | 1.24% | -0.68% | 0.69% | -1.18% | 1.97% | 2.45% | 2.36%
